# Results filed as inconclusive are left out. Active and inactive are the calls of the source. Calls come from the whole dose curve; as a rule, active = well fitted inhibition curve with a large enough effect; inconclusive = small, poorly fitted or top-dose-only effect; inactive = flat fitted curve, though single readings scatter.
# System: HaCat
# Test: Cytotoxic Profiling of Annotated Libraries Using Quantitative High-Throughput Screening (AID 1296008); note: nearly all actives have a fitted effect of over 60% in size
# Details: Five cell lines viability, CellTiter-Glo ATP luminescence, 48-72 h; max response: active compounds read low
# Summary of the method: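 Cells exposed to compounds for 48 or 72 hr at 37 degrees Celsius. Viability read as ATP-coupled luminescence with CellTiter-Glo after 10 min at room temperature.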
# % is set by controls: 0 for no effect and ±100 for the full control effect; potency is the fitted concentration of half-maximal effect.
SMILES,Potency,max response,outcome
CCN(CCCOc1ccc2c(Nc3cc(CC(=O)Nc4cccc(F)c4)[nH]n3)ncnc2c1)CCOP(=O)(O)O,2.06 µM (active),,
OCC(Cc1ccccc1)Nc1nc(Oc2ccc3c(c2)CCC3)nc2c1ncn2Cc1ccc(-c2ccccc2)cc1 (configuration not stated),18.4 µM (active),,
O=C(NC(NC(=S)Nc1ccc(F)c([N+](=O)[O-])c1)C(Cl)(Cl)Cl)C(c1ccccc1)c1ccccc1 (configuration not stated),,-1.87% (inactive),
CC1CCC2C(=CCC(O)C2(C)C)C1(C)Cc1c(O)cc(CO)c(C=O)c1O (configuration not stated),,,inactive
CCCCn1c(-c2ccccc2)nc(-c2ccccc2)c1CN(Cc1ccc2c(c1)OCO2)Cc1ccc2c(c1)OCO2,,-27.1% (inactive),
COc1ccc(CNC(=O)Nc2ncc([N+](=O)[O-])s2)cc1,,3.95% (inactive),
O=C(NCc1ccc(Oc2ccccc2)cc1)c1nc(-c2cc(Br)c(O)c(Br)c2)no1,,,inactive

# — PubChem BioAssay (NCATS)
